For ten molecules, parasite growth, % of DMSO control results are on record in PubChem BioAssay (NCATS).

This assay can be described thus: qHTS profiling of the MIPE4 collection as inhibitors of Plasmodium falciparum (3D7) proliferation (AID 743344).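 Note: scaled between DMSO vehicle wells and 0.29 µM artemisinin as full inhibition.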 The following applies: P. falciparum 3D7 in erythrocytes, SYBR Green DNA fluorescence, 72 h; at 28.5 µM. From the text:
Plasmodium falciparum is a virulent malarial parasite that kills 1-2 million people worldwide each year. Transmitted by mosquitoes, the sporozoite form of the parasite enters the blood stream to infect hepatocytes, where they become merozoites that infect red blood cells (erythrocytes). Within erythrocytes, merozoites begin a […] cycle of growth and division, after which the parasite is released to infect new red blood cells. Gametocytes, which form within erythrocytes as well, circulate in the bloodstream and are ingested by the mosquito, thereby completing the life cycle. To profile malarial isolates for differential chemical responses and to identify inhibitors of malarial growth, an assay that measures P. falciparum growth and replication within erythrocytes was employed. This assay uses a DNA binding fluorescent dye (SYBR Green) to detect parasite DNA following cell lysis. Because mature erythrocytes lack DNA, only Plasmodium-derived DNA is detected.
The SYBR Green viability assay was adapted from a method described previously (Plouffe et al., 2008). For screening 3 ul culture medium was dispensed into 1536 well black clear bottom plates (Aurora Biotechnologies) using a Multidrop Combi (Thermo Fisher Scientific Inc.), 23 nL compounds in DMSO were added by a pin tool (Kalypsys), and 5 ul of erythrocytes infected with P. falciparum (0.3% parasitemia, 2.5% hematocrit final concentration) were added. The plates were incubated at 37 C in a humidified incubator in 5% CO2 for 72 h, and 2 ul lysis buffer (20 mM Tris HCl, 10 mM EDTA, 0.16% saponin, 1.6% triton X, 10X SYBR Green I supplied as 10,000X […] by Invitrogen) was added to each well. The plates were mixed for 25 sec with gentle shaking and incubated overnight at room temperature in the dark. The following morning, fluorescence intensity at 485(14) nm excitation and 535(25) nm emission wavelengths was measured on an EnVision (Perkin Elmer) plate reader. Plate reads were normalized relative to the control inhibitor (0.29 uM artemisinin) and vehicle (DMSO) wells present on each plate and then corrected by an algorithm using vehicle-only control plates at the beginning and end of the compound plate stack.
On the technique in general: Quantitative high-throughput screening tests each substance at several concentrations.
As to `COC(=O)C1=CCCN(C)C1`, the parasite growth, % of DMSO control was determined as 75.8%.

For `O=C(O)c1nn(Cc2ccc(Cl)cc2Cl)c2ccccc12`, the parasite growth, % of DMSO control was determined as 75.4%.

Take `C=CCc1cc(OC)c(O)c(C(=O)NCCO)c1`: the parasite growth, % of DMSO control was 114%.

As to `CCOC(=O)Nc1ccc(NCc2ccc(F)cc2)nc1N`, the parasite growth, % of DMSO control worked out at 40.6%.

On to `Cc1cc(C(C)(C)C)cc(C)c1CC1=NCCN1`, for which the parasite growth, % of DMSO control was 58.8%.

In turn, `CCCS(=O)c1ccc2nc(NC(=O)OC)[nH]c2c1` (stereo not given) registered a parasite growth, % of DMSO control of 81.1%.

With `NC(N)=NC(=O)c1nc(Cl)c(N)nc1N`, the parasite growth, % of DMSO control was determined as 116%.

For `C[C@@H]1C[C@@H]([C@H](O)CC2CC(=O)NC(=O)C2)C(=O)[C@@H](C)C1`, the parasite growth, % of DMSO control amounted to 5.16%.

In the case of `NC(=O)Cc1cccc(C(=O)c2ccccc2)c1N`, the parasite growth, % of DMSO control amounted to 102%.

`COc1ccc(C(=O)N2CCCC2=O)cc1`: the parasite growth, % of DMSO control was 90.2%.
